Measured values published in PubChem BioAssay AID1159580 (chemical genetic matrix, 2015).
Values joined by “and” are separate entries in the source; they are usually repeats but may differ in a detail not shown here. Identical values can stand only once. Hit rate of the full screen: of about 5,500 compounds, about 2,000 (36%) were called active. About 18% were inconclusive and are not listed. Rule as the data show it: active = normalized growth mostly below about 0.91 (no sharp cut-off); inconclusive = no clear call, values can overlap the other calls; inactive = mostly above about 0.92. Some of the results follow.

Assay: chemical genetic growth profiling, strain panel (AID 1159580);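 also: tested at 20 µM; growth read once vehicle control cultures reached saturation at 30 °C; 1 = growth at the plate median or of vehicle wells; lower values mean less growth of the strain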
Details: S. cerevisiae deletion strains, growth OD
[1] = locus YBR229C, strain ROT2, active compounds read low
[2] = locus YCL061C, strain MRC1, active compounds read low
[3] = locus YDL101C, strain DUN1, active compounds read low
[4] = locus YDL134C, strain PPH21, active compounds read low
[5] = locus YEL061C, strain CIN8, active compounds read low
[6] = locus YHR030C, strain SLT2, active compounds read low
[7] = locus YJR043C, strain POL32, active compounds read low
[8] = locus YKL190W, strain CNB1, active compounds read low
[9] = locus YLR039C, strain RIC1, active compounds read low
[10] = locus YMR263W, strain SAP30, active compounds read low
[11] = locus YMR307W, strain GAS1, active compounds read low
[12] = locus YNL153C, strain GIM3, active compounds read low
[13] = locus YPL055C, strain LGE1, active compounds read low

Measured: normalized growth

C[C@H]1C(=O)CCC2[C@]3(C)CC[C@@]4(C)C5CC(C)(C)CC[C@]5(C)CC[C@]4(C)C3CC[C@@]21C (stereo partly specified)
inactive: locus YAL021C, strain ccr4, active compounds read low 0.979 | locus YAL026C, strain drs2, active compounds read low 1.02 | locus YAL030W, strain snc1, active compounds read low 1 | locus YBL061C, strain skt5, active compounds read low 1 | locus YBR009C, strain hhf1, active compounds read low 1.02 | locus YBR023C, strain chs3, active compounds read low 1 | locus YBR171W, strain sec66, active compounds read low 1 | [1] 1.02 | locus YBR231C, strain swc5, active compounds read low 0.997 | locus YBR279W, strain paf1, active compounds read low 1.01 | locus YCL011C, strain gbp2, active compounds read low 1.01 | locus YCL016C, strain dcc1, active compounds read low 1 | locus YCL029C, strain bik1, active compounds read low 0.968 | [2] 1.01 | locus YCL069W, strain vba3, active compounds read low 1.01 | locus YCR088W, strain abp1, active compounds read low 1.01 | locus YDL005C, strain med2, active compounds read low 0.995 | locus YDL035C, strain GPR1, active compounds read low 0.983 | locus YDL040C, strain nat1, active compounds read low 1.01 | locus YDL074C, strain BRE1, active compounds read low 0.955 | [3] 1.02 | [4] 0.97 | locus YDL185W, strain tfp1, active compounds read low 1.02 | locus YDR001C, strain nth1, active compounds read low 1 | locus YDR069C, strain doa4, active compounds read low 0.992 | locus YDR101C, strain arx1, active compounds read low 0.981 | locus YDR137W, strain rgp1, active compounds read low 0.987 | locus YDR159W, strain sac3, active compounds read low 0.981 | locus YDR162C, strain NBP2, active compounds read low 0.857 | locus YDR195W, strain ref2 0.966 | locus YDR297W, strain sur2, active compounds read low 0.996 | locus YDR318W, strain mcm21, active compounds read low 0.991 | locus YDR334W, strain swr1, active compounds read low 1 | locus YDR335W, strain msn5, active compounds read low 1.02 | locus YDR388W, active compounds read low 1 | locus YDR392W, strain spt3, active compounds read low 0.934 | locus YDR502C, strain sam2, active compounds read low 0.97 | locus YEL003W, strain gim4, active compounds read low 1.01 | locus YEL037C, strain rad23, active compounds read low 0.999 | locus YEL061C, strain CIN8 (second series), active compounds read low 1.01 | [5] 1.02 | locus YER015W, strain faa2, active compounds read low 1.01 | locus YER016W, strain bim1, active compounds read low 0.994 | locus YER110C, active compounds read low 1.01 | locus YER111C, strain swi4, active compounds read low 0.998 | locus YER155C, strain BEM2 (second series), active compounds read low 0.995 | locus YER155C, strain BEM2, active compounds read low 1.03 | locus YER167W, strain BCK2, active compounds read low 0.98 | locus YFR010W, strain ubp6, active compounds read low 1.01 | locus YGL078C, strain dbp3, active compounds read low 1.04 | locus YGL086W, strain mad1, active compounds read low 0.974 | locus YGL167C, strain pmr1, active compounds read low 1 | locus YGL173C, strain kem1, active compounds read low 1.01 | locus YGL227W, strain vid30, active compounds read low 1 | locus YGL240W, strain doc1, active compounds read low 0.978 | locus YGL248W, strain PDE1, active compounds read low 0.978 | locus YGL253W, strain hxk2, active compounds read low 1.03 | locus YGR135W, strain pre9, active compounds read low 1.01 | locus YGR252W, strain gcn5, active compounds read low 0.902 | locus YHR013C, strain ard1, active compounds read low 1.01 | locus YHR027C, strain rpn1, active compounds read low 1.01 | [6] 1.04 | locus YHR079C, strain IRE1 (second series), active compounds read low 1.02 | locus YHR079C, strain IRE1, active compounds read low 1.04 | locus YHR094C, strain hxt1, active compounds read low 1.01 | locus YHR129C, strain ARP1, active compounds read low 1 | locus YHR142W, strain chs7, active compounds read low 1.03 | locus YHR200W, strain rpn10, active compounds read low 0.951 | locus YIL066C, strain RNR3, active compounds read low 0.969 | locus YIL073C, strain SPO22, active compounds read low 1.02 | locus YIL125W, strain kgd1, active compounds read low 1 | locus YIR030C, strain dcg1, active compounds read low 1.02 | locus YJL092W, strain hpr5, active compounds read low 1.01 | locus YJL095W, strain BCK1 (second series), active compounds read low 0.999 | locus YJL095W, strain BCK1, active compounds read low 0.936 and 1.01 | locus YJL115W, strain asf1, active compounds read low 1 | locus YJL129C, strain trk1, active compounds read low 1.01 | locus YJL134W, strain LCB3, active compounds read low 1.03 | locus YJL154C, strain vps35, active compounds read low 1 | locus YJL164C, strain tpk1, active compounds read low 1.01 | locus YJL166W, strain qcr8, active compounds read low 1 | locus YJL168C, strain set2, active compounds read low 1.02 | locus YJL187C, strain SWE1 (second series), active compounds read low 0.995 | locus YJL187C, strain SWE1, active compounds read low 1 | [7] 0.949 | locus YJR066W, strain TOR1, active compounds read low 0.984 | locus YKL009W, strain mrt4, active compounds read low 1.03 | locus YKL068W, active compounds read low 1.02 | locus YKL085W, strain MDH1 (second series), active compounds read low 1.01 | locus YKL085W, strain MDH1, active compounds read low 1.01 | locus YKL160W, strain elf1, active compounds read low 1.01 | [8] 1.02 | locus YKR026C, strain gcn3, active compounds read low 0.999 | locus YKR091W, strain srl3, active compounds read low 1.01 | locus YLL001W, strain dnm1, active compounds read low 1 | locus YLL026W, active compounds read low 1 | locus YLL041C, strain sdh2, active compounds read low 1.01 | locus YLR027C, strain aat2, active compounds read low 1 | [9] 0.738 | locus YLR058C, strain SHM2, active compounds read low 0.994 | locus YLR102C, strain apc9, active compounds read low 1.02 | locus YLR113W, strain HOG1, active compounds read low 0.965 | locus YLR221C, strain rsa3, active compounds read low 0.995 | locus YLR258W, strain gsy2, active compounds read low 1 | locus YLR262C, strain YPT6 (second series), active compounds read low 1.01 | locus YLR268W, strain sec22, active compounds read low 0.985 | locus YLR320W, strain mms22, active compounds read low 1.01 | locus YLR342W, strain FKS1 (second series), active compounds read low 0.992 | locus YLR342W, strain FKS1, active compounds read low 1 | locus YLR357W, strain rsc2, active compounds read low 0.977 | locus YLR370C, strain arc18, active compounds read low 1.02 | locus YLR371W, strain rom2, active compounds read low 1 | locus YLR384C, strain iki3, active compounds read low 0.978 | locus YLR418C, strain cdc73, active compounds read low 0.876 | locus YML016C, strain PPZ1, active compounds read low 1.01 | locus YML032C, strain rad52, active compounds read low 0.953 | locus YML120C, strain ndi1, active compounds read low 0.998 | locus YML124C, strain tub3, active compounds read low 1.02 | locus YMR058W, strain fet3, active compounds read low 1.02 | locus YMR078C, strain ctf18, active compounds read low 1.01 | locus YMR125W, strain sto1, active compounds read low 0.995 | locus YMR129W, active compounds read low 0.996 | locus YMR205C, strain PFK2, active compounds read low 1.02 | locus YMR223W, strain ubp8, active compounds read low 0.994 | locus YMR231W, strain pep5, active compounds read low 0.996 | [10] 1.02 | [11] 1.04 | locus YNL067W, strain RPL9B, active compounds read low 1.02 | locus YNL071W, strain lat1, active compounds read low 1.01 | [12] 1.01 | locus YNL183C, strain NPR1, active compounds read low 0.981 | locus YNL209W, strain ssb2, active compounds read low 1.02 | locus YNL233W, strain BNI4, active compounds read low 1.01 | locus YNL248C, strain rpa49, active compounds read low 0.919 | locus YNL250W, strain rad50, active compounds read low 1.03 | locus YNL271C, strain bni1, active compounds read low 1.01 | locus YNL298W, strain CLA4, active compounds read low 0.993 | locus YNL307C, strain MCK1, active compounds read low 0.984 | locus YNL322C, strain KRE1 (second series), active compounds read low 0.985 | locus YNR049C, strain mso1, active compounds read low 0.994 | locus YOL006C, strain TOP1, active compounds read low 0.757 | locus YOL012C, strain htz1 1.29 | locus YOL147C, strain pex11, active compounds read low 0.987 | locus YOR001W, strain rrp6, active compounds read low 0.98 | locus YOR061W, strain CKA2, active compounds read low 0.985 | locus YOR069W, strain VPS5, active compounds read low 1.01 | locus YOR070C, strain gyp1, active compounds read low 0.996 | locus YOR080W, strain dia2, active compounds read low 1 | locus YOR083W, strain WHI5, active compounds read low 1.01 | locus YOR106W, strain vam3, active compounds read low 1.02 | locus YOR136W, strain idh2, active compounds read low 0.994 | locus YOR144C, strain elg1, active compounds read low 1 | locus YOR184W, strain ser1, active compounds read low 0.967 | locus YOR231W, strain MKK1, active compounds read low 0.985 | locus YOR265W, strain rbl2, active compounds read low 0.993 | locus YOR270C, strain vph1, active compounds read low 1.05 | locus YOR290C, strain snf2, active compounds read low 0.991 | locus YOR316C, strain cot1, active compounds read low 1.01 | locus YPL051W, strain arl3, active compounds read low 0.999 | [13] 0.938 | locus YPL078C, strain atp4, active compounds read low 1.03 | locus YPL106C, strain sse1, active compounds read low 0.989 | locus YPL240C, strain hsp82, active compounds read low 0.997 | locus YPL256C, strain CLN2, active compounds read low 1.05 | locus YPR119W, strain clb2, active compounds read low 1.02 | locus YPR141C, strain kar3, active compounds read low 1.02 | locus YPR163C, strain tif3, active compounds read low 0.993 | locus YPR167C, strain met16, active compounds read low 1.01 | strain wtn01, active compounds read low 0.948
active: locus YBR021W, strain FUR4, active compounds read low 0.713 | locus YDL192W, strain arf1, active compounds read low 0.901 | locus YKR001C, strain vps1, active compounds read low 0.876 | locus YNR052C, strain pop2, active compounds read low 0.851

Cc1cc2c(cc1C)CSC(C)(c1ccc(F)cc1)SC2
inactive: locus YAL013W, strain DEP1, active compounds read low 0.994 | [1] 0.994 | [2] 0.993 | [3] 0.968 | [4] 0.997 | locus YDR150W, strain NUM1, active compounds read low 0.903 | [5] 1.02 | locus YGR078C, strain PAC10, active compounds read low 0.979 | [6] 0.952 | locus YHR087W, strain rtc3, active compounds read low 1.01 | [7] 0.982 | locus YJR075W, strain HOC1, active compounds read low 0.978 | [8] 0.992 | [9] 0.953 | locus YLR058C, strain SHM2 (second series), active compounds read low 1 | locus YLR085C, strain ARP6, active compounds read low 1.03 | locus YLR262C, strain YPT6, active compounds read low 0.961 | locus YML094W, strain GIM5, active compounds read low 1.01 | locus YMR219W, strain ESC1, active compounds read low 1.01 | [10] 0.947 | [11] 0.737 | [12] 0.986 | locus YNL298W, strain CLA4 (second series), active compounds read low 0.975 | locus YNL322C, strain KRE1, active compounds read low 1 | locus YNR030W, strain Alg12, active compounds read low 0.978 | [13] 1 | locus YPL241C, strain CIN2, active compounds read low 1.01 | locus YPR135W, strain CTF4, active compounds read low 0.946
